ChEMBL document CHEMBL1157539, “Thousands of chemical starting points for antimalarial lead identification” (Nature, 2010)

Assays:
Assay type in all cases: functional
Plasmodium falciparum [1] = experiment: GSK_TCMDC: Inhibition of Plasmodium falciparum 3D7 in whole red blood cells, using parasite LDH activity as an index of growth. Test compounds present at 2uM
Plasmodium falciparum [2] = experiment: GSK_TCMDC: Inhibition of Plasmodium falciparum Dd2 in whole red blood cells, using parasite LDH activity as an index of growth. Test compounds present at 2uM
HepG2 = experiment: GSK_TCMDC: Percent inhibition of human HepG2 cell line. Test compounds present at 10uM.

What does the source list for `CCCCN(CCCC)CCCN(CCCN(CCCC)CCCC)c1cc(C)nc(Nc2ccc(Br)cc2)n1.O=C(O)C(=O)O`?
Inhibition (Plasmodium falciparum [1]): 99%; Inhibition (Plasmodium falciparum [2]): 98%; Inhibition (HepG2): 51%

With `COc1cc(C(=O)NCCCN2CCN(c3cc(Cl)ccc3OC)CC2)ccc1-c1nc2cc(Cl)c(Cl)cc2[nH]1` as the compound, how does the Inhibition (Plasmodium falciparum [1]) read?
The Inhibition was 100%.

And the Inhibition (Plasmodium falciparum [2])?
Its Inhibition is 99%.

And the Inhibition (HepG2)?
Its Inhibition is 12%.

For `Cc1cc2c(cc1C(F)(F)F)N(C(=O)Nc1cc(C(=O)NCCN(C)C)cc(C(F)(F)F)c1)CC2`, which Inhibition (Plasmodium falciparum [1]) is on record?
Its Inhibition is 100%.

What about the Inhibition (Plasmodium falciparum [2]) of the same compound?
Its Inhibition is 50%.

And the Inhibition (HepG2)?
Its Inhibition is 19%.

Which results are given for `O=C(Nc1ccc(OC2CCN(Cc3ccc(F)cc3)C2)c(Cl)c1)c1ccc(F)cc1.O=C(O)C(F)(F)F` (stereo not drawn)?
Inhibition (Plasmodium falciparum [1]): 96%; Inhibition (Plasmodium falciparum [2]): 94%; Inhibition (HepG2): 10%

With `CC(C)CN(Cc1c(O)ccc2[nH]c(-c3ccc(F)cc3F)nc12)CC(C)C` as the compound, how does the Inhibition (Plasmodium falciparum [1]) read?
The Inhibition was 98%.

And the Inhibition (Plasmodium falciparum [2])?
Its Inhibition is 92%.

And the Inhibition (HepG2)?
The Inhibition was 11%.

Which results are given for `CC1CCC2(CC1)N=C(N)N=C(N)N2OCc1cc2ccccc2c2ccccc12` (stereo not drawn)?
Inhibition (Plasmodium falciparum [1]): 97%; Inhibition (Plasmodium falciparum [2]): 41%; Inhibition (HepG2): 27%

What does the source list for `Cc1noc(-c2ccccc2)c1CN1CCCC2(CC(C(=O)NCc3cccc(F)c3F)=NO2)C1.O=C(O)C(F)(F)F` (stereo not drawn)?
Inhibition (Plasmodium falciparum [1]): 85%; Inhibition (Plasmodium falciparum [2]): 28%; Inhibition (HepG2): 0%

Which Inhibition (Plasmodium falciparum [1]) does the source give for `Cc1cccc2nc(-c3ccc(-c4ccc(CN5CCN(c6ccncc6)CC5)cc4)cc3)[nH]c12.O=C(O)C(F)(F)F` here?
The Inhibition was 100%.

And the Inhibition (Plasmodium falciparum [2])?
The Inhibition was 100%.

What about the Inhibition (HepG2) of the same compound?
The Inhibition was 98%.

Which results are given for `CC(C)CNCc1ccc(-c2ccc(CN(C(=O)NCCc3ccccc3)C3CCN(Cc4ccccc4)CC3)cc2)cc1.O=C(O)C(F)(F)F`?
Inhibition (Plasmodium falciparum [1]): 98%; Inhibition (Plasmodium falciparum [2]): 62%; Inhibition (HepG2): 37%

How did the Inhibition (Plasmodium falciparum [1]) turn out when `COc1ccc(Nc2nc(NCc3ccco3)c3ccccc3n2)cc1.Cl` was run?
Its Inhibition is 99%.

And the Inhibition (Plasmodium falciparum [2])?
The Inhibition was 76%.

What about the Inhibition (HepG2) of the same compound?
The Inhibition was 38%.

Which Inhibition (Plasmodium falciparum [1]) does the source give for `CC(CNC(=O)c1cc2c(Cl)cc(Cl)cc2[nH]1)CNc1cc(=O)c2ccccc2[nH]1.O=C(O)C(F)(F)F` (stereo not drawn) here?
The Inhibition was 97%.

What about the Inhibition (Plasmodium falciparum [2]) of the same compound?
The Inhibition was 11%.

What about the Inhibition (HepG2) of the same compound?
The Inhibition was 11%.

Which Inhibition (Plasmodium falciparum [1]) does the source give for `CS(=O)(=O)c1ccccc1CNC(=O)c1cccc(-c2ccc(-c3nc4cc(C(F)(F)F)ccc4[nH]3)cc2)c1` here?
The Inhibition was 95%.

And the Inhibition (Plasmodium falciparum [2])?
The Inhibition was 7%.

What about the Inhibition (HepG2) of the same compound?
Its Inhibition is 86%.

Which Inhibition (Plasmodium falciparum [1]) does the source give for `CN(C)c1cccc(-c2cnc3ccc(NCc4cccc(Cl)c4)nn23)c1` here?
Its Inhibition is 99%.

And the Inhibition (Plasmodium falciparum [2])?
The Inhibition was 98%.

And the Inhibition (HepG2)?
The Inhibition was 11%.

With `CC(C)CNCc1cccc(-c2cccc(CNC3CCN(Cc4ccccc4)CC3)c2)c1.O=C(O)C(F)(F)F` as the compound, how does the Inhibition (Plasmodium falciparum [1]) read?
The Inhibition was 100%.

And the Inhibition (Plasmodium falciparum [2])?
Its Inhibition is 99%.

What about the Inhibition (HepG2) of the same compound?
Its Inhibition is 32%.

How did the Inhibition (Plasmodium falciparum [1]) turn out when `Cc1ccc(NC(=O)NC2CCN(CCC(NC(=O)Cc3ccccc3)c3ccc(Cl)c(Cl)c3)CC2)cc1` (stereo not drawn) was run?
The Inhibition was 100%.

And the Inhibition (Plasmodium falciparum [2])?
Its Inhibition is 2%.

And the Inhibition (HepG2)?
The Inhibition was 16%.

What does the source list for `NC(=O)c1ccccc1Nc1nc(Nc2cc[nH]n2)ncc1Cl`?
Inhibition (Plasmodium falciparum [1]): 96%; Inhibition (Plasmodium falciparum [2]): 93%; Inhibition (HepG2): 67%

Which results are given for `CN1CCC(C(=O)Nc2ccc(-c3ccc(-c4nc5ccccc5[nH]4)s3)cc2)CC1`?
Inhibition (Plasmodium falciparum [1]): 99%; Inhibition (Plasmodium falciparum [2]): 22%; Inhibition (HepG2): 30%

With `CN(Cc1cccc(O)c1)C1CCCN(c2cc(NC(=O)c3ccc(F)cc3)ccn2)C1.O=C(O)C(F)(F)F` (stereo not drawn) as the compound, how does the Inhibition (Plasmodium falciparum [1]) read?
The Inhibition was 91%.

What about the Inhibition (Plasmodium falciparum [2]) of the same compound?
The Inhibition was 12%.

And the Inhibition (HepG2)?
The Inhibition was 8%.

`Cc1nc(-c2cccc(NC(C)C(=O)Nc3cc(C(F)(F)F)ccc3N3CCOCC3)c2)cs1` (stereo not drawn) was tested. Which Inhibition (Plasmodium falciparum [1]) did it give?
Its Inhibition is 82%.

And the Inhibition (Plasmodium falciparum [2])?
The Inhibition was 97%.

And the Inhibition (HepG2)?
The Inhibition was 3%.

With `COc1ccc(CNC(=O)c2cnc3c(O)cccc3c2Nc2cccc(NC(=O)c3ccc(Cl)c([N+](=O)[O-])c3)c2)cc1.O=C(O)C(F)(F)F` as the compound, how does the Inhibition (Plasmodium falciparum [1]) read?
Its Inhibition is 86%.

What about the Inhibition (Plasmodium falciparum [2]) of the same compound?
The Inhibition was 21%.

And the Inhibition (HepG2)?
The Inhibition was 48%.

For `O=C(C=Cc1ccc(Cl)c(Cl)c1)NCCCCCN1CCC(CCCNC(=O)/C=C/c2ccccc2)CC1`, which Inhibition (Plasmodium falciparum [1]) is on record?
The Inhibition was 96%.

What about the Inhibition (Plasmodium falciparum [2]) of the same compound?
The Inhibition was 33%.

And the Inhibition (HepG2)?
The Inhibition was 50%.

For `CO[C@H](C)[C@H](NC(=O)[C@H](CC(C)C)[C@H](CCC(F)(F)F)N(O)C=O)C(=O)Nc1nccs1`, which Inhibition (Plasmodium falciparum [1]) is on record?
Its Inhibition is 99%.

And the Inhibition (Plasmodium falciparum [2])?
The Inhibition was 96%.

And the Inhibition (HepG2)?
The Inhibition was 0%.

`CC1(C)CCC(C)(C)c2c1ccc(C1CCN(CCCCNC(=O)c3ccc(-c4ccc(C#N)cc4)cc3)CC1)c2OCC(N)=O` was tested. Which Inhibition (Plasmodium falciparum [1]) did it give?
Its Inhibition is 100%.

What about the Inhibition (Plasmodium falciparum [2]) of the same compound?
Its Inhibition is 100%.

What about the Inhibition (HepG2) of the same compound?
Its Inhibition is 99%.

`COc1ccc2nccc([C@@H](O)CN3CCC(NC(=O)/C=C/c4cccc(NC(C)=O)c4)CC3)c2c1` was tested. Which Inhibition (Plasmodium falciparum [1]) did it give?
Its Inhibition is 90%.

What about the Inhibition (Plasmodium falciparum [2]) of the same compound?
The Inhibition was 60%.

And the Inhibition (HepG2)?
Its Inhibition is 5%.

For `CN(C)c1ccc(CN2CCC(CNC(=O)c3cc(-c4cccc(C(F)(F)F)c4)cs3)C2)cc1.O=C(O)C(F)(F)F` (stereo not drawn), which Inhibition (Plasmodium falciparum [1]) is on record?
Its Inhibition is 96%.

And the Inhibition (Plasmodium falciparum [2])?
The Inhibition was 34%.

And the Inhibition (HepG2)?
Its Inhibition is 39%.

What does the source list for `Cc1cc(O)c(-c2cc(C(=O)Nc3cccnc3)[nH]n2)cc1C`?
Inhibition (Plasmodium falciparum [1]): 97%; Inhibition (Plasmodium falciparum [2]): 97%; Inhibition (HepG2): 12%
